Measurements taken from PubChem BioAssay AID624331 (National Center for Advancing Translational Sciences (NCATS), 2012).
Results filed as inconclusive are left out. A call without a number means that no potency is given here. The source made the active and inactive calls. Calls follow the shape of the dose curve; as a rule, active = well fitted activation curve with a large enough effect; inconclusive = small, poorly fitted or top-dose-only effect; inactive = no such curve, though single readings can be large or run the other way.

test: qHTS assay for re-activators of p53 using a Luc reporter: Hit Validation with no p53 Expressed; details: p53-null cells, luciferase reporter counter-screen; series mostly up to 46.1 µM
Procedure, shortened: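 Counter-screen of primary hits in a cell line not transfected with p53, in Opti-MEM with 10% FBS; compounds at several concentrations (10 mM stock, 1:5; top 46.1 µM in well), 24 h at 37 deg C, 5% CO2. Luminescence read after 10 min with Amplite reagent.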
Potency is read from the fitted curve at half-maximal effect.

Compound | Potency
CC(=O)NC(=S)Nc1ccc(NC(=O)c2cccs2)cc1 | inactive
CN(Cc1ccccc1)C(=O)CNC(=O)Cn1cnc2ccccc2c1=O | inactive
COc1ccc(C(=O)Nc2nnc(C(F)(F)F)s2)cc1 | inactive
CC(C)(C)c1cc(-n2ccnc2)n2ncc(-c3ccc(Cl)cc3)c2n1 | inactive
C/C(=C\C(=O)c1ccccc1)Nc1ccc2c(c1)OCO2 | inactive
O=C(NC1CC1)c1cccc(NC(=O)c2cn3ccccc3n2)c1 | inactive
NC(=O)c1ccc(-n2c(CCC(=O)O)ccc2-c2cccs2)cc1 | inactive
Cc1ccc2c(c1)C(N1CCCC1=O)CC(c1ccco1)N2 (centres undefined) | inactive
O=C(NNC(=O)c1cccnc1SCc1cccc([N+](=O)[O-])c1)c1ccccn1 | inactive
CC(=O)Nc1ccc(SCC(=O)c2cc(C)n(-c3ccccc3)c2C)cc1 | inactive
COCCn1c(SCC(=O)Nc2ccc(N3CCOCC3)cc2)nc2ccccc21 | inactive
Nn1cnnc1N/N=C\c1ccc(-c2ccccc2[N+](=O)[O-])o1 | inactive
C/C(=N\NC(=O)c1cccs1)C(C)(C)C | inactive
C/C(=N\OCC(=O)NC12CC3CC(CC(C3)C1)C2)c1cc2ccccc2o1 | inactive
N#C/C(=C/c1ccccc1[N+](=O)[O-])c1nc(C2CC2)cs1 | inactive
S=C(Nc1cccc(Br)c1)c1ccccc1 | inactive
CCc1ccc(-n2cc(-c3ccc([N+](=O)[O-])cc3)[nH]c2=S)cc1 | inactive
O=C(NC12CC3CC(CC(C3)C1)C2)c1ccc(-c2cccc(Cl)c2)o1 | inactive
O=C(NC(=S)NCCc1ccccc1)C1CCCCC1 | inactive
COc1cc(N/N=C/c2ccccc2O)ncn1 | inactive

Compound | Potency
COc1ccc2c(c1)Cc1sc(NC(C)=O)nc1-2 | inactive
Fc1ccccc1OCCSc1nnnn1-c1ccccc1 | inactive
COc1ccc2oc(C(=O)Nc3nnc(C)s3)c(C)c2c1 | inactive
CC(C)(C)c1nnc(SCC(=O)c2ccccc2)n(N)c1=O | inactive
O=C(NCCC1=CCCCC1)c1ccc(F)c(S(=O)(=O)N2CCOCC2)c1 | inactive
CCC(=O)Nc1ccc2oc(-c3cccc(C)c3)nc2c1 | inactive
COc1ccc(-n2cnc3cc(C(=O)N4CCOCC4)ccc32)cc1 | inactive
CC(=O)Nc1cccc(C(=O)N/N=C/c2ccccc2F)c1 | inactive
Cc1nn2cc(-c3ccc(-c4ccccc4)cc3)nc2s1 | 731 nM (active)
COCCn1c(C)cc(C(=O)CSc2nc3ccccc3s2)c1C | inactive
CCOC(=O)c1c(C)nc(-c2ccccc2)nc1NC(=O)CC | inactive
Oc1[nH]c2ccccc2c1C=Nc1ccc2c(c1)OCCO2 | inactive
COc1ccc(-c2nnc(SCC(=O)/C(C#N)=C(\C)N)o2)cc1 | inactive
Cc1nnc2n(c1=O)N=C(c1ccc(Cl)cc1)CS2 | inactive
Cc1csc(NC(=O)/C=C/c2ccco2)n1 | inactive
Cc1cc(-c2ccccc2)n2ncc(-c3ccccc3)c2n1 | 1840 nM (active)
COc1cccc(C(=O)Nc2ccc(NC(=O)C(C)(C)C)cn2)c1 | 461 nM (active)
Fc1ccccc1/C=C/c1ccc2ccccc2n1 | inactive
COc1ccc2[nH]c(=O)c3c(c2c1)OC(C)(C)C=C3 | inactive
